Records with an inconclusive call do not appear. Where a call stands in place of a potency, no number is given. Unmarked numbers belong to inactive results. Active and inactive are the calls of the source. Calls follow the shape of the dose curve; as a rule, active = well fitted curve in the direction sought with a large enough effect; inconclusive = small, poorly fitted or top-dose-only effect, or another doubt; inactive = no such curve, though single readings can be large; an effect the other way counts as inactive or inconclusive. Where a SMILES comes first, the peptide text is derived from it. [ ]: non-standard residue; d: D form. 2Abz = Nc1ccccc1C(=O)O
How the values were obtained:
[1] = tested on: NIH3T3; assay: qHTS assay to identify novel small-molecules to repurpose for Merkel cell carcinoma treatment (AID 1296009); conditions: MCC and control cell lines, CellTiter-Glo viability, 72 h; at 44.8 µM (top of the series) unless noted; also: nearly all actives have a fitted effect of over 60% in size
Outline: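 Cell viability, measured as CellTiter-Glo luminescence, was normalized between DMSO and no-cell wells. The cells had been exposed to 8- or 11-point compound dilutions for 72 hr at 37 degree celsius.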

[2] = tested on: C33A; assay: Primary qHTS to identify gynecologic anti-cancer compounds using libraries of approved drugs and bioactive compounds (AID 1345084); conditions: Gynecologic cancer cell panel viability, ATPlite luminescence, 48 h; series mostly up to 57.5 µM; also: nearly all actives have a fitted effect of over 55% in size; also: potency is read from the fitted curve at half-maximal effect
Outline: (§1)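 Measured: luminescence after ATPlite addition (15 min, RT). Exposure: 48 h, 37 C, 5% CO2.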

[3] = tested on: CAOV3; assay: as above; conditions: Gynecologic cancer cell panel viability, ATPlite luminescence, 48 h; series mostly up to 57.5 µM
Outline: as §1

[4] = tested on: CASKI; assay: as above; conditions: Gynecologic cancer cell panel viability, ATPlite luminescence, 48 h; series mostly up to 57.5 µM
Outline: as §1

[5] = tested on: Es-2; assay: as above; conditions: Gynecologic cancer cell panel viability, ATPlite luminescence, 48 h; series mostly up to 57.5 µM
Outline: as §1

[6] = tested on: HeLa; assay: as above; conditions: Gynecologic cancer cell panel viability, ATPlite luminescence, 48 h; series mostly up to 57.5 µM
Outline: as §1

[7] = tested on: Hek293T; assay: as above; conditions: Gynecologic cancer cell panel viability, ATPlite luminescence, 48 h, control line for the selectivity index; series mostly up to 57.5 µM
Outline: as §1

C=C1CC[C@@H]2[C@](C)(CO[C@@H]3O[C@H](CO)[C@@H](O)[C@H](O)[C@H]3O)CCC[C@@]2(C)[C@@H]1CCC1=CCOC1=O
outcome [1]: inactive [at 17.4 µM]
Potency [2]: inactive
Potency [3]: inactive
Potency [4]: inactive
Potency [5]: inactive
Potency [6]: inactive
Potency [7]: inactive

COc1ccc2c(c1)O[C@H](O[C@@H]1O[C@H](CO)[C@@H](O)[C@H](O)[C@H]1O)C(=O)N2
outcome [1]: inactive
Potency [2]: inactive
Potency [4]: inactive
Potency [5]: inactive
Potency [6]: inactive
Potency [7]: inactive

C[C@@H]1O[C@@H](O[C@H]2[C@H](OC(=O)[C@]34CCC(C)(C)C[C@H]3C3=CCC5[C@@]6(C)CC[C@H](O[C@@H]7O[C@H](CO[C@@H]8OC[C@H](O)[C@H](O)[C@H]8O)[C@@H](O)[C@H](O)[C@H]7O)C(C)(C)C6CC[C@@]5(C)[C@]3(C)C[C@H]4O)OC[C@@H](O)[C@@H]2O)[C@H](O)[C@H](O)[C@H]1O[C@@H]1OC[C@H](O)[C@H](O[C@@H]2OC[C@@H](O)[C@H](O)[C@H]2O)[C@H]1O (stereo partly drawn)
outcome [1]: inactive [at 9.27 µM]
activity change, negative = cytotoxicity [2]: 2.46% [at 6.55 µM]
activity change, negative = cytotoxicity [3]: -15.5% [at 6.55 µM]
activity change, negative = cytotoxicity [4]: -13.2% [at 6.55 µM]
activity change, negative = cytotoxicity [5]: -2.02% [at 6.55 µM]
activity change, negative = cytotoxicity [6]: 18.3% [at 6.55 µM]
activity change, negative = cytotoxicity [7]: -6.63% [at 6.55 µM]

CC(C)CC(=O)OC[C@H]1O[C@@](COC(=O)CC(C)C)(O[C@H]2O[C@H](CO)[C@@H](O)[C@H](O)[C@H]2O)[C@@H](OC(=O)CC(C)C)[C@@H]1OC(=O)CC(C)C
outcome [1]: inactive [at 17.4 µM]
Potency [2]: inactive
Potency [4]: inactive
Potency [5]: inactive
Potency [6]: inactive
Potency [7]: inactive

COc1ccc2c(c1)OC[C@]1(O)c3cc4c(cc3O[C@H]21)OCO4
outcome [1]: inactive
Potency [2]: inactive
Potency [3]: inactive
Potency [4]: inactive
Potency [5]: inactive
Potency [6]: inactive
Potency [7]: inactive

CCC(C)C1NC(=O)C2CCCN2C(=O)C(C(C)C)NC(=O)c2ccccc2NC(=O)C(Cc2ccc(O)cc2)NC(=O)C(C)NC(=O)C(C(C)O)NC1=O (stereo not drawn) (cyclo([2Abz]VPITAY); configuration not given here)
outcome [1]: inactive [at 17.4 µM]
Potency [2]: inactive
Potency [3]: inactive
Potency [4]: inactive
Potency [5]: inactive
Potency [6]: inactive
Potency [7]: inactive

CC1(C)C(=O)C(C)(C)c2cc(C(=O)Nc3ccc(C(=O)O)cc3)ccc21
outcome [1]: inactive
Potency [2]: inactive
Potency [3]: inactive
Potency [4]: inactive
Potency [5]: inactive
Potency [6]: inactive
Potency [7]: inactive

NCc1c[nH]c(=S)n1C1CCc2c(F)cc(F)cc2C1 (stereo not drawn)
outcome [1]: inactive
Potency [2]: inactive
Potency [3]: inactive
Potency [4]: inactive
Potency [5]: inactive
Potency [6]: inactive
Potency [7]: inactive

CC1=CC2(O)/C=C/C(C)(O)CC(O)/C=C/C(=O)OC23C(=O)NC(CC(C)C)C3C1C (stereo not drawn)
outcome [1]: inactive [at 17.4 µM]
Potency [2]: inactive
Potency [3]: inactive
Potency [4]: inactive
Potency [5]: inactive
Potency [6]: inactive
Potency [7]: inactive

C[C@H]1CN(C[C@H](Cc2ccccc2)C(=O)NCC(=O)O)CC[C@@]1(C)c1cccc(O)c1
outcome [1]: inactive
Potency [2]: inactive
Potency [3]: inactive
Potency [4]: inactive
Potency [5]: inactive
Potency [6]: inactive
Potency [7]: inactive

COC(=O)[C@@H]1C2CC3c4[nH]c5ccccc5c4CCN3CC2CC[C@@H]1O (stereo partly drawn)
outcome [1]: inactive
Potency [2]: inactive
Potency [3]: inactive
Potency [4]: inactive
Potency [5]: inactive
Potency [6]: inactive
Potency [7]: inactive

CC(C#N)C(C)O[C@@H]1O[C@H](CO)[C@@H](O)[C@H](O)[C@H]1O (stereo partly drawn)
outcome [1]: inactive
Potency [2]: inactive
Potency [3]: inactive
Potency [4]: inactive
Potency [5]: inactive
Potency [6]: inactive
Potency [7]: inactive

COC(=O)C1(Cc2ccc(O)cc2)OC(=O)C(OC)=C1c1ccc(O)cc1 (stereo not drawn)
outcome [1]: inactive
Potency [2]: inactive
Potency [3]: inactive
Potency [4]: inactive
Potency [5]: inactive
Potency [6]: inactive
Potency [7]: inactive

C=C1[C@@H]2CC[C@@]3(C)[C@H](c4ccoc4)OC(=O)C[C@]13O[C@H]1CC(=O)C(C)(C)[C@H](CC(=O)OC)[C@]12C
outcome [1]: inactive [at 17.4 µM]
Potency [2]: inactive
Potency [3]: inactive
Potency [4]: inactive
Potency [5]: inactive
Potency [6]: inactive
Potency [7]: inactive

CC(/C=C/C1(O)C(C)CC(O)CC1(C)C)OC1OC(CO)C(O)C(O)C1O (stereo not drawn)
outcome [1]: inactive
Potency [2]: inactive
Potency [3]: inactive
Potency [4]: inactive
Potency [5]: inactive
Potency [6]: inactive
Potency [7]: inactive

Cn1c(=O)cc(N2CCCC(N)C2)n(Cc2ccccc2C#N)c1=O (stereo not drawn)
outcome [1]: inactive
Potency [2]: inactive
Potency [3]: inactive
Potency [4]: inactive
Potency [5]: inactive
Potency [6]: inactive
Potency [7]: inactive

Clc1ccc2c(c1)C1=NCCN1c1c(-c3noc(C4CC4)n3)ncn1-2
outcome [1]: inactive
Potency [2]: inactive
Potency [4]: inactive
Potency [5]: inactive
Potency [6]: 3.16 µM (active)
Potency [7]: inactive

C=C1CC[C@H]2[C@@](C)(CCC(O)[C@@]2(C)CO)[C@@H]1C/C=C(/C(=O)O)C(O)CO (stereo partly drawn)
outcome [1]: inactive
Potency [2]: inactive
Potency [3]: inactive
Potency [5]: inactive
Potency [6]: inactive
Potency [7]: inactive

CC[C@@H](c1ccc(F)c(F)c1)n1c(C(=O)OC)c(-c2ccno2)[nH]c1=S
outcome [1]: inactive
Potency [2]: inactive
Potency [3]: inactive
Potency [6]: inactive
Potency [7]: inactive

C=C1CC[C@@H]2[C@](C)(CC[C@H](O)[C@@]2(C)CCC=C(C)C)[C@@H]1Cc1c[nH]c2ccccc12
outcome [1]: inactive [at 17.4 µM]
Potency [2]: inactive
Potency [4]: inactive
Potency [5]: inactive
Potency [6]: inactive
Potency [7]: inactive
